In the supplement of paper PMC7411054:
Structures can show the parent of a compound that is named as a salt.

Experiments:
Assay in all cases: lowest phenotypically active concentration; higher = less potent
Conditions in all cases: treatment time: 24 h
[1] = system: A549-TP53BP1-CLTA
Summary of the method: (§1)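 The reporter lines, fifteen in total and built by gene editing in A549, HepG2 and WPMY1 cells, used BFP for segmentation alongside GFP and RFP/FusionRed markers. Each was treated at 0.3, 1, 3 or 9 µM for 24 h in four wells and then imaged live, with live-cell features normalised to solvent control wells. Deviation meant ≥3 of 4 wells beyond the 95th percentile of control Euclidean distances; reproducibility meant a median replicate Pearson correlation above the 95th percentile of non-replicates. Only conditions meeting both were scored as phenotypically active.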

[2] = system: A549-TUBA1B-RELA
Summary of the method: as §1

[3] = system: HepG2-ACTB-RAB5A
Summary of the method: as §1

[4] = system: HepG2-CANX-COX4
Summary of the method: as §1

[5] = system: HepG2-GM130-SQSTM1
Summary of the method: as §1

[6] = system: WPMY1-ACTB-RAB5A
Summary of the method: as §1

[7] = system: WPMY1-CANX-COX4
Summary of the method: as §1

[8] = system: WPMY1-GM130-SQSTM1
Summary of the method: as §1

[9] = system: WPMY1-TP53BP1-CLTA
Summary of the method: as §1

[10] = system: WPMY1-TUBA1B-RELA
Summary of the method: as §1

Measured: lowest phenotypically active concentration

Clc1ccc(N/N=C(\c2ccccc2)c2ccccn2)nc1
≤ 0.3 µM: [2] | [3] | [4]
1 µM: [5] | [6] | [7] | [8] | [9] | [10]
3 µM: [1]

CCOC(=O)Nc1cc(-c2ccc(C)c(NS(C)(=O)=O)c2)nn2c(C)nnc12 [Bromosporine]
≤ 0.3 µM: [3] | [4]
1 µM: [1] | [2] | [5] | [6] | [7] | [8] | [9] | [10]

Cc1noc(C)c1-c1cc(O)cc(C(O)c2ccccc2)c1 (stereo not given)
1 µM: [8]
3 µM: [1] | [2] | [3] | [4] | [5] | [6] | [7] | [9] | [10]

C[C@@H](CN1CCC(n2c(=O)[nH]c3cc(Cl)ccc32)CC1)NC(=O)c1ccc2ccccc2c1
9 µM: [1] | [3] | [4] | [5] | [6] | [7] | [8] | [9] | [10]
3 µM: [2]

CCCC1(CCC)CCC2(CCN(CCCN(CC)CC)C2)CC1 [Atiprimod dihydrochloride]
≤ 0.3 µM: [2]
1 µM: [1] | [3] | [4] | [5] | [6] | [7] | [8] | [9] | [10]

CS(=O)(=O)c1cccc(CNc2nc(Nc3ccc4c(c3)CCC(=O)N4)ncc2C(F)(F)F)c1
3 µM: [1] | [2] | [5] | [7] | [8] | [10]
1 µM: [3] | [4] | [6] | [9]

CC(C)n1nc(-c2cc3cc(O)ccc3[nH]2)c2c(N)ncnc21
1 µM: [1] | [2] | [3] | [6] | [7] | [8] | [9]
≤ 0.3 µM: [4] | [5]
3 µM: [10]

Nc1ncn([C@@H]2O[C@H](CO)[C@@H](O)[C@H]2O)c(=O)n1 [5-Azacytidine]
≤ 0.3 µM: [3] | [4] | [5]
1 µM: [1] | [8]
9 µM: [2]
3 µM: [6] | [7] | [9] | [10]

Cc1nc(Nc2ncc(C(=O)Nc3c(C)cccc3Cl)s2)cc(N2CCN(CCO)CC2)n1 [dasatinib]
1 µM: [2]
≤ 0.3 µM: [1] | [3] | [4] | [5] | [6] | [7] | [8] | [9] | [10]

C[C@H]1[C@H]2CC[C@H]3[C@@H]4CC=C5C[C@@H](N(C)C)CC[C@]5(C)[C@H]4CC[C@]23CN1C [Conessine]
3 µM: [1] | [5] | [7] | [9]
9 µM: [3] | [4] | [6] | [10]
1 µM: [2] | [8]

COc1cc(/C=C/c2ccc(OC)cc2OC)cc(OC)c1
3 µM: [2] | [3] | [4] | [5]
1 µM: [1] | [6] | [7] | [8] | [9] | [10]

COc1ccccc1S(=O)(=O)Nc1ccc2c(c1)CN(C)C(=O)N2
9 µM: [9]
1 µM: [3]
3 µM: [1] | [2] | [4] | [5] | [6] | [7] | [8] | [10]

c1ccc2c(c1)Cc1c(Nc3ccc4c(c3)OCCO4)n[nH]c1-2
9 µM: [5]
3 µM: [1] | [2] | [3] | [4] | [6] | [7] | [8] | [9] | [10]

CC[C@@H](N)CNc1ccnc(-c2cc(-c3cnn(C)c3)ccc2O)n1
3 µM: [6]
1 µM: [1] | [2] | [3] | [4] | [5] | [7] | [8] | [9] | [10]

CCN(CC)c1ccc(/C=N/NC(=O)c2ccncc2)c(O)c1
1 µM: [1] | [2] | [10]
≤ 0.3 µM: [3] | [4] | [5] | [6] | [7] | [8] | [9]

COc1cc(N2CCC(N3CCN(C)CC3)CC2)ccc1Nc1ncnc(Nc2ccccc2S(=O)(=O)C(C)C)n1
9 µM: [1] | [2] | [3] | [5] | [6] | [8] | [9] | [10]
3 µM: [4] | [7]

CC[C@H](CO)Nc1nc(NCc2ccc(-c3ccccn3)cc2)c2ncn(C(C)C)c2n1
≤ 0.3 µM: [1] | [2] | [3] | [4] | [5] | [6] | [7] | [8] | [9] | [10]

CC(=C/[C@@H](C)C(=O)c1ccc(N(C)C)cc1)/C=C/C(=O)NO [Trichostatin A]
≤ 0.3 µM: [1] | [2] | [3] | [4] | [5] | [6] | [7] | [8] | [9] | [10]

O=C(O)c1ccc(Nc2ncc3c(n2)-c2ccc(Cl)cc2C(c2c(F)cccc2F)=NC3)cc1
≤ 0.3 µM: [1] | [2] | [3] | [4] | [5] | [6] | [9] | [10]
3 µM: [7]
9 µM: [8]

Nc1ncnc2c1c(-c1cnc3[nH]ccc3c1)nn2C1CCCC1
≤ 0.3 µM: [1] | [2] | [4] | [5] | [9]
1 µM: [3] | [6] | [7] | [8] | [10]

N#Cc1c(C2CCNCC2)cc(-c2c(O)cccc2OCC2CC2)nc1N
3 µM: [6] | [7]
9 µM: [1] | [2] | [3] | [4] | [5] | [8] | [9] | [10]

COc1ccc(S(=O)(=O)Nc2cccnc2Nc2ccc(O)cc2)cc1
1 µM: [1] | [3] | [4] | [5] | [8]
3 µM: [2]
≤ 0.3 µM: [6] | [7] | [9] | [10]

CCCCCCCCCCCCCCCC[n+]1ccn(Cc2ccccc2)c1C
1 µM: [1] | [2] | [3] | [4] | [5] | [7]
3 µM: [6] | [8] | [9] | [10]

COc1cc(C(=O)N2CCC(N3CCN(C)CC3)CC2)ccc1Nc1ncc2c(n1)N(C)c1ccccc1C(=O)N2C
9 µM: [1]
3 µM: [2] | [6] | [7] | [9]
1 µM: [3] | [4] | [5] | [8] | [10]

Nc1ccc(-c2cccc3c(=O)cc(N4CCOCC4)oc23)cc1
3 µM: [3] | [5] | [6] | [7] | [8]
9 µM: [1] | [2] | [4] | [9] | [10]

COc1cc(N2CCN(C)CC2)ccc1Nc1nccc(-c2cn(C)c3cnccc23)n1
1 µM: [1] | [2] | [4] | [5] | [6] | [8] | [9] | [10]
3 µM: [3]
≤ 0.3 µM: [7]

O=C1c2c(O)ccc(O)c2C(=O)c2c(NCCNCCO)ccc(NCCNCCO)c21 [mitoxantrone]
≤ 0.3 µM: [1] | [2] | [3] | [4] | [5] | [6] | [7] | [8] | [9] | [10]

Cc1ccc(C(=O)N(CCCN)[C@@H](c2oc3cc(Cl)ccc3c(=O)c2Cc2ccccc2)C(C)C)cc1
≤ 0.3 µM: [1] | [2] | [3] | [4] | [5] | [6] | [8] | [9] | [10]
3 µM: [7]

CN1CCN(C(=O)CN[C@H]2C[C@@H]2c2ccc(OCc3ccccc3)cc2)CC1 [RN 1 dihydrochloride]
3 µM: [2] | [5]
9 µM: [1] | [3] | [6] | [7] | [8] | [9] | [10]

CCN(CC)CCNc1ccc(CO)c2sc3ccccc3c(=O)c12 [hycanthone]
9 µM: [1] | [2] | [3] | [5] | [6] | [7] | [9] | [10]
3 µM: [8]

CCCCCCCCCCNCCSSCc1ccc(Cl)cc1
1 µM: [4]
9 µM: [1] | [5] | [8] | [9]
3 µM: [2] | [3] | [7]

Nc1ncnc(Nc2ccc(OCc3ccccc3)c(Cl)c2)c1/C=N/OCCN1CCOCC1
1 µM: [1] | [2]
9 µM: [3] | [5]

S=C(S)N1CCCC1 [Pyrrolidinedithiocarbamate ammonium]
9 µM: [1] | [3] | [5] | [8]
3 µM: [2] | [4]

Cn1cnc2c(F)c(Nc3ccc(Br)cc3Cl)c(C(=O)NOCCO)cc21 [selumetinib]
3 µM: [8] | [9]
≤ 0.3 µM: [1] | [2] | [3] | [4] | [5]
9 µM: [6]

O=C(CCCCCCC(=O)Nc1cccnc1)NO [Pyroxamide]
3 µM: [3] | [4] | [5] | [7] | [8] | [9] | [10]
9 µM: [1] | [2] | [6]

O=C1c2ccccc2-c2nc3nonc3nc21
3 µM: [1] | [2] | [3] | [5] | [6] | [10]
≤ 0.3 µM: [4]
9 µM: [7]

CN(C)C(=O)C(CCN1CCC(O)(c2ccc(Cl)cc2)CC1)(c1ccccc1)c1ccccc1 [loperamide]
9 µM: [1] | [5] | [6] | [7] | [8] | [9] | [10]
3 µM: [2] | [3]

CC(C)CNc1nc(-c2cccc3ncccc23)cn2c(-c3ccc(C(=O)NC4CC4)cc3)cnc12
≤ 0.3 µM: [2]
1 µM: [1] | [3] | [4] | [5] | [6] | [8] | [9]

COc1cc(O)cc(O)c1C(=O)/C=C/c1ccccc1 [Cardamonin]
9 µM: [1] | [2] | [3] | [4] | [6] | [7] | [8] | [9] | [10]
3 µM: [5]

COc1cc2c(cc1O)CC[C@@H]1[C@@H]2CC[C@]2(C)[C@@H](O)CC[C@@H]12 [2-methoxyestradiol]
1 µM: [1] | [2] | [4] | [6] | [7] | [9] | [10]
3 µM: [3] | [5]

C=CC(=O)Nc1cccc(Nc2nc(Nc3ccc(Oc4ccnc(C(=O)NC)c4)cc3)ncc2F)c1
9 µM: [1] | [2] | [3] | [5] | [7] | [8]
3 µM: [6]

O=C(NOC[C@H](O)CO)c1ccc(F)c(F)c1Nc1ccc(I)cc1F
≤ 0.3 µM: [1] | [3] | [4] | [5]
1 µM: [2] | [6] | [9]
3 µM: [8]

Cc1ccc(Nc2nccc(N(C)c3ccc4c(C)n(C)nc4c3)n2)cc1S(N)(=O)=O [pazopanib]
3 µM: [2] | [4] | [5] | [7] | [10]
1 µM: [1]
9 µM: [6]
